Screening results (PubChem BioAssay)
Rows were chosen to be rich in hits. Some 8.7% of all compounds tested hit in one or more screens of this group.
Pf growth 48h: P. falciparum growth inhibition at 48 hours (one generation) | P. falciparum luciferase growth in erythrocytes, 48 h | Potency, µM (titrated, usually from 28.7 µM), for the others: at the top dose activity change, negative = inhibition, actives largely listed as inhibitors | actives 5.9% (n = 310,000)
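Growth was read as firefly luciferase luminescence after a 48 h, 37 C, 5% CO2 exposure of compounds to reporter-bearing P. falciparum cultures (0.1% parasitemia, 2% hematocrit final) in Albumax-supplemented RPMI 1640.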
Vaccinia mCherry: inhibitors of vaccinia virus infection (mCherry reporter signal); Vaccinia virus mCherry reporter infection, fluorescence; Potency, µM (doses to about 36.5 µM), without a hit: at the highest dose activity change, negative = inhibition, usual class: inhibitors; actives 0.63% (n = 310,000); calls by dose curve; tested in A549 cells; also: nearly all actives have a fitted effect of over 35% in size
AMA1 RON2 block: AMA1-RON2 (P. falciparum) interaction inhibition. Potency, µM (top dose mostly 58.2 µM), for inactives: top-dose activity change, negative = inhibition, most hits filed as inhibitors. AlphaScreen AMA1-biotinylated RON2 peptide binding. actives 0.2% (n = 360,000). AID 720542;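 also: 0% = vehicle wells and -100% = peptide control; nearly all actives have a fitted effect of over 45% in size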
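AMA1 (3D7) with his tag at 25 nM final met compounds first, then biotinylated RON2 peptide at 25 nM; detection used donor plus acceptor beads, 10 µg/mL apiece, read by AlphaScreen after 30 min at room temperature.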
Pf growth 96h: P. falciparum growth inhibition at 96 hour, primary screen for plastid delayed-death inhibitors; P. falciparum luciferase reporter growth, 96 h; Potency, µM (titrated, usually from 28.7 µM), inactives show top-dose activity change, negative = inhibition, usual class: inhibitors; actives 6.9% (n = 320,000); AID 504834
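Parasite growth measured via integrated firefly luciferase reporter in P. falciparum. Infected erythrocytes at 2% hematocrit, 0.05% parasitemia final were treated 96 hours at 37 C under 5% CO2, and luminescence was read.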
Vaccinia Venus: inhibitors of vaccinia virus (Venus reporter); Vaccinia virus Venus reporter expression, fluorescence; Potency, µM (series often up to 36.5 µM), for inactives: at the highest dose activity change, negative = inhibition, usual class: inhibitors; actives 0.46% (n = 330,000); calls by dose curve; tested in A549 cells; also: nearly all actives have a fitted effect of over 30% in size
* hit, by the source's call; [ ] = another dose, or the depositor's remark. Unless noted, calls follow the shape of the dose curve; as a rule, active = well fitted curve in the direction sought with a large enough effect; inconclusive = small, poorly fitted or top-dose-only effect, or another doubt; inactive = no such curve, though single readings can be large; an effect the other way counts as inactive or inconclusive. Unless noted, % is scaled to controls: 0 for no effect and ±100 for the full control effect; potency is read from the fitted curve at half-maximal effect.

CC1(C)Cc2c(c(-c3ccco3)nc3sc4c(NCCN5CCOCC5)ncnc4c23)CO1 was read as Pf growth 48h 8.28µM*, Vaccinia mCherry -6.1%, AMA1 RON2 block -4.5%, Pf growth 96h inconclusive and Vaccinia Venus -21.3%.
COc1ccc(CCN2C(=O)c3[nH]nc(-c4ccccc4O)c3C2c2ccc(O)c(OC)c2)cc1 (stereo not given) was read as Vaccinia mCherry -8.3% and Vaccinia Venus -3.3%.
For CC[n+]1c(/C=C/C=C/N(C(C)=O)c2ccccc2)sc2ccccc21 the results were Pf growth 48h 4.65µM*, AMA1 RON2 block -28.9%, Pf growth 96h 9.28µM* and Vaccinia Venus 190.7%.
`Cc1cccc(C(=O)N2CCc3cc(-c4csc(NC(=O)CN5CCCC5)n4)ccc32)c1` gave Pf growth 48h inconclusive, Vaccinia mCherry -18.3%, AMA1 RON2 block -3.9%, Pf growth 96h inconclusive and Vaccinia Venus -17.3%.
For COc1ccc(-c2cc(C(=O)Oc3ccc(Br)cc3)c3ccccc3n2)cc1 the results were Vaccinia mCherry -10.6% and Vaccinia Venus -6.8%.
For COc1ccc(CCN(C)C(=S)Nc2cccc(C)c2)cc1OC the results were Pf growth 48h 1.65µM*, Vaccinia mCherry inactive, AMA1 RON2 block -8.8%, Pf growth 96h inconclusive and Vaccinia Venus -3.6%.
For CCC(=O)Nc1ccc(C(=O)CSc2nnc(-c3ccccc3F)n2C2CC2)cc1 the results were Pf growth 48h 2.62µM*, Vaccinia mCherry inactive, AMA1 RON2 block 0.2%, Pf growth 96h 2.94µM* and Vaccinia Venus 0.4%.
`CCCCCCCCCCCCOCCCN` gave Pf growth 48h -11.1% and Pf growth 96h inconclusive.
Screening CCc1cc2c(cc3c(=O)n(CC(=O)NC(C)c4ccccc4)ncn32)s1 (stereo not given) returned Vaccinia mCherry -22.1% and Vaccinia Venus -13.9%.
`Cc1ccc(S(=O)(=O)N2CCOCC2)cc1C(=O)Nc1ccccc1F` gave Pf growth 48h 8.2%, Vaccinia mCherry -0.3%, AMA1 RON2 block 17.1%, Pf growth 96h -7.7% and Vaccinia Venus -16.6%.
For Clc1cc2cccnc2c2ncccc12 the results were Pf growth 48h 11.7µM*, AMA1 RON2 block -6.0% and Pf growth 96h 11.7µM*.
Screening COc1ccccc1NC(=O)N(Cc1ccco1)Cc1cc2ccc(C)c(C)c2[nH]c1=O returned Pf growth 48h inconclusive, Vaccinia mCherry inactive, AMA1 RON2 block -8.9%, Pf growth 96h 3.5% and Vaccinia Venus inconclusive.
Screening Cc1ccc(OCCNC(=O)C2CCCCC2)cc1 returned Pf growth 48h 20.0%[5.75 µM], Vaccinia mCherry inactive, AMA1 RON2 block 4.8%, Pf growth 96h -1.0% and Vaccinia Venus -6.1%.
For COCCCNC(=S)N/N=C/c1cccc(OC)c1O the results were Pf growth 48h 0.415µM*, Vaccinia mCherry inconclusive, AMA1 RON2 block 45.2%, Pf growth 96h inconclusive and Vaccinia Venus inconclusive.
For Cc1ccc(N(C)C(=O)n2cnc3ccccc32)cc1 the results were Pf growth 48h 3.7µM*, Vaccinia mCherry -1.6%, AMA1 RON2 block 7.3%, Pf growth 96h 9.28µM* and Vaccinia Venus -6.0%.
Oc1c(CN2CCCCC2)cc(Br)c2cccnc12 was read as Pf growth 48h 2.62µM*, AMA1 RON2 block -67.7% and Pf growth 96h inconclusive.
`CCn1ccnc1CNC(=O)C1CCC(=O)N(Cc2ccccc2F)C1` (stereo not given) gave Pf growth 48h -1.1%, Vaccinia mCherry -8.0%, AMA1 RON2 block 4.8%, Pf growth 96h 11.7µM* and Vaccinia Venus -6.9%.
Screening O=C(CCSCCc1ccccn1)Nc1ccccc1C(F)(F)F returned Vaccinia mCherry -6.1% and Vaccinia Venus -6.1%.
`Cc1ccc2nc(N(Cc3cccnc3)C(=O)CCOc3ccccc3)sc2c1` gave Vaccinia mCherry -0.3% and Vaccinia Venus -7.4%.
CNC(=O)C1CCC(=O)N1Cc1ccccc1Cl (stereo not given) was read as Pf growth 48h 31.2% and AMA1 RON2 block -11.0%.
`COc1ccccc1C1CN(Cc2cccc(OCCO)c2)Cc2ccccc2O1` (stereo not given) gave Vaccinia mCherry inactive and Vaccinia Venus -11.5%.
For COc1ccc(NC(=O)CN(C)C(=O)c2csc3c2CCCC3)cc1 the results were Pf growth 48h -1.2%, Vaccinia mCherry inactive, AMA1 RON2 block -11.3%, Pf growth 96h 22.9% and Vaccinia Venus -21.2%.
Screening Cc1cc(C)cc(OCc2ccc(C(=O)Nc3ccccc3F)o2)c1 returned Vaccinia mCherry -7.6% and Vaccinia Venus -11.0%.
O=C(N/N=C/c1cc([N+](=O)[O-])ccc1O)c1ccncc1 was read as Pf growth 48h 8.28µM*, AMA1 RON2 block -24.7% and Pf growth 96h inconclusive.
Cc1cc2occ(CC(=O)N(CC(C)C)c3c(N)n(Cc4ccccc4)c(=O)[nH]c3=O)c2cc1C was read as Pf growth 48h 16.5µM*, Vaccinia mCherry -13.1%, AMA1 RON2 block 0.8%, Pf growth 96h -6.9% and Vaccinia Venus -7.2%.
For CCN(CC)CCCN(Cc1cc2cc(OC)ccc2[nH]c1=O)C(=O)Nc1ccccc1 the results were Pf growth 48h 9.28µM*, Vaccinia mCherry 15.8%, AMA1 RON2 block 5.8%, Pf growth 96h inconclusive and Vaccinia Venus -4.6%.
For O=c1[nH]c(=S)c2n[nH]nc2[nH]1 the results were Vaccinia mCherry 21.5% and Vaccinia Venus -5.8%.
CC1CCN(S(=O)(=O)c2ccc3c(c2)c(=O)c(C(=O)NC(C)c2ccccc2)cn3C)CC1 (stereo not given) was read as Vaccinia mCherry -21.5% and Vaccinia Venus -10.2%.
CN(CC(=O)Nc1ccc(S(=O)(=O)N2CCCC2)cc1)Cc1c(F)cccc1Cl was read as Pf growth 48h -21.4%, Vaccinia mCherry -19.4%, AMA1 RON2 block -15.4%, Pf growth 96h 13.1µM* and Vaccinia Venus -17.9%.
`c1cncc(-c2nc(N3CCOCC3)c3c4c(sc3n2)CCC4)c1` gave Pf growth 48h inconclusive, Vaccinia mCherry -5.8%, AMA1 RON2 block 0.5%, Pf growth 96h inconclusive and Vaccinia Venus -14.3%.
For CCCCN(CC)CCNC(=O)Cn1cnc2sc(C)c(S(=O)(=O)N3CCN(c4ccccc4OC)CC3)c2c1=O the results were Vaccinia mCherry -11.5% and Vaccinia Venus -17.0%.
`COC(=O)c1cc(NC(=O)c2cc3sccc3n2Cc2ccc(Cl)cc2)cc(C(=O)OC)c1` gave Vaccinia mCherry 0.6% and Vaccinia Venus -6.6%.
For CCN1CCCC1CNC(=O)CCNC(=O)c1cc(OC)c(OC)c(OC)c1 (stereo not given) the results were Pf growth 48h -21.2%, AMA1 RON2 block 0.4% and Pf growth 96h 2.62µM*.
Cc1ccc(Cl)cc1N1CCN(C(=O)c2cc3c(=O)[nH]c4ccccc4c3n2C)CC1 was read as Pf growth 48h inconclusive, Vaccinia mCherry inconclusive, AMA1 RON2 block 5.8%, Pf growth 96h 9.28µM* and Vaccinia Venus -13.6%.
